For 38 compounds, Potency results are on record in PubChem BioAssay (Tox21).

Values joined by “and” are separate entries in the source; they are usually repeats but may differ in a detail not shown here. Equal entries are not always repeated. Inconclusive results are not listed. Some structures have more than one record in an assay (separate samples or runs), and their calls can disagree. Active and inactive are the calls of the source. Calls follow the shape of the dose curve; as a rule, active = well fitted curve in the direction sought with a large enough effect in the repeat runs; inconclusive = weak or mixed curves; inactive = no such curve, though single readings can be large; an effect the other way counts as inactive or inconclusive.

Assay [1] addresses Cytochrome P450 2C19 (Homo sapiens) (UniProt P33261). The assay is described as follows: Cytochrome P450 Family 2 Subfamily C Member 19 (CYP2C19) small molecule antagonists: luciferase reporter qHTS assay (AID 1671197). Also: nearly all actives have a fitted effect of over 65% in size. As to conditions: P450-Glo CYP2C19 enzyme, luciferin luminescence, 1 h; series mostly up to 115 µM. The essentials:
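P450-Glo CYP2C19 screening system; proluciferin substrate; DMSO compound stocks; 10 min RT preincubation; NADPH regeneration, 1 h at 37C; luciferin detection reagent, 20 min RT; luminescence as RLU.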
A general note: A reporter such as luciferase makes a cellular process visible.

The target of assay [2] is Cytochrome P450 1A2 (Homo sapiens) (UniProt P05177). The assay is described as follows: Cytochrome P450 Family 1 Subfamily A Member 2 (CYP1A2) small molecule antagonists: luciferase reporter qHTS assay (AID 1671199). Also: nearly all actives have a fitted effect of over 50% in size. As to conditions: P450-Glo CYP1A2 enzyme, luciferin luminescence, 1 h; series mostly up to 115 µM. A digest of the protocol: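 Luminescence readout (relative luminescence units) after luciferin detection reagent, 20 min RT. Preceded by 1 h room-temperature CYP1A2 reaction with NADPH regeneration solution following 10 min compound preincubation with enzyme and proluciferin substrate. Furafylline positive control.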

The target in assay [3] is Voltage-gated inwardly rectifying potassium channel KCNH2 (Homo sapiens) (UniProt Q12809). The experiment in a line: Human Ether-a-go-go-Related Gene (hERG) channel small molecule antagonists: fluorescence cell-based qHTS assay (AID 1671200). Also: nearly all actives have a fitted effect of over 50% in size. The conditions noted are these: hERG-U2OS cells, FluxOR thallium flux fluorescence; series mostly up to 76.8 µM. The essentials:
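Channel function was assessed by thallium flux. Cells seeded the previous day and kept at 37 C took up FluxOR II dye over 1 h in the dark at room temperature, then sat another 10 min before stimulation.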
On the technique in general: Block of hERG is tested as a sign of cardiac risk.

Assay [4] has as its target Cytochrome P450 3A4 (Homo sapiens) (UniProt P08684). The assay is described as follows: Cytochrome P450 Family 3 Subfamily A Member 4 (CYP3A4) small molecule antagonists: luciferase reporter qHTS assay (AID 1671201). Also: nearly all actives have a fitted effect of over 50% in size. The conditions noted are these: P450-Glo CYP3A4 enzyme, luciferin luminescence, 1 h; series mostly up to 115 µM. A digest of the protocol:
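Compounds in DMSO were pin-transferred onto CYP3A4 enzyme-substrate mix and held 10 min at room temperature. NADPH regenerating solution started the reaction for 1 h; luciferin detection reagent stopped it, and luminescence was read after 20 min.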

For assay [5], the target named is Cytochrome P450 2C9 (Homo sapiens) (UniProt P11712). The assay is described as follows: Cytochrome P450 Family 2 Subfamily C Member 9 (CYP2C9) small molecule antagonists: luciferase reporter qHTS assay (AID 1671198). Also: nearly all actives have a fitted effect of over 50% in size. As to conditions: P450-Glo CYP2C9 enzyme assay, luciferin luminescence; series mostly up to 115 µM. The essentials: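 CYP2C9 activity was measured with a P450-Glo proluciferin substrate. Enzyme–substrate mix was held with compound for 10 min at room temperature, then NADPH regeneration solution was added for 1 h at 37C. Luciferin product was read as luminescence.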
Potency is read from the fitted curve at half-maximal effect.

Sequence of Voltage-gated inwardly rectifying potassium channel KCNH2 (Homo sapiens) (Q12809 whole entry, looked up): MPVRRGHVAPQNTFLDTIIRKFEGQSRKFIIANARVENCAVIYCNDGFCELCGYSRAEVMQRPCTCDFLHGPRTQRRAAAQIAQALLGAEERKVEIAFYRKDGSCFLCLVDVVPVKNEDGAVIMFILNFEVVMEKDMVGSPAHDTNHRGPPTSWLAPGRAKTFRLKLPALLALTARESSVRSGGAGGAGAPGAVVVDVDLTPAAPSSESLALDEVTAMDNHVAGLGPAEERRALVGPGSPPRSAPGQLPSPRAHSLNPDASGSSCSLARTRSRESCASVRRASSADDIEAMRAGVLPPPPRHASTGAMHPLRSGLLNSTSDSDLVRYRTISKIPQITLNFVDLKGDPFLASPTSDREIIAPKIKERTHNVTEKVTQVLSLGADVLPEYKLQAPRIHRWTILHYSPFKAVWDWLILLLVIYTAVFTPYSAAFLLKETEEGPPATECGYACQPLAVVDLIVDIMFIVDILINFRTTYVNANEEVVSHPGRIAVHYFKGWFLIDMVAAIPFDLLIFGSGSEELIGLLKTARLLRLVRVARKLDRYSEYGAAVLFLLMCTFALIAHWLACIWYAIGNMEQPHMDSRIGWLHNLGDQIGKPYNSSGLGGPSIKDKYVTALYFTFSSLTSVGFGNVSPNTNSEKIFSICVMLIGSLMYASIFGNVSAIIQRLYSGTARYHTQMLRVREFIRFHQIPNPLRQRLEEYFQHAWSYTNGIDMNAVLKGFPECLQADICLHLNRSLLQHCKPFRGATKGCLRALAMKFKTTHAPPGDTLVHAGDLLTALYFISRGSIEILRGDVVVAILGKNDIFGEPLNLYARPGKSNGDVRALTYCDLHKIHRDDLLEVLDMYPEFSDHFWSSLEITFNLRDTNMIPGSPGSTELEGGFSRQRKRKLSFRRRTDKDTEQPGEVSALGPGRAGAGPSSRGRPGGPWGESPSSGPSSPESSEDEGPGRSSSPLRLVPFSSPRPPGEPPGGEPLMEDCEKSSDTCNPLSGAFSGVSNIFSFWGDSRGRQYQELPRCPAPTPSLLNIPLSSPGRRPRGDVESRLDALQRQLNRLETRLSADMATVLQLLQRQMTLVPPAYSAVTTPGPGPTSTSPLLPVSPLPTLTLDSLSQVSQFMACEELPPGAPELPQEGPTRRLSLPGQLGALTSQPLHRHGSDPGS
Sequence of Cytochrome P450 2C9 (Homo sapiens) (P11712 whole entry, looked up): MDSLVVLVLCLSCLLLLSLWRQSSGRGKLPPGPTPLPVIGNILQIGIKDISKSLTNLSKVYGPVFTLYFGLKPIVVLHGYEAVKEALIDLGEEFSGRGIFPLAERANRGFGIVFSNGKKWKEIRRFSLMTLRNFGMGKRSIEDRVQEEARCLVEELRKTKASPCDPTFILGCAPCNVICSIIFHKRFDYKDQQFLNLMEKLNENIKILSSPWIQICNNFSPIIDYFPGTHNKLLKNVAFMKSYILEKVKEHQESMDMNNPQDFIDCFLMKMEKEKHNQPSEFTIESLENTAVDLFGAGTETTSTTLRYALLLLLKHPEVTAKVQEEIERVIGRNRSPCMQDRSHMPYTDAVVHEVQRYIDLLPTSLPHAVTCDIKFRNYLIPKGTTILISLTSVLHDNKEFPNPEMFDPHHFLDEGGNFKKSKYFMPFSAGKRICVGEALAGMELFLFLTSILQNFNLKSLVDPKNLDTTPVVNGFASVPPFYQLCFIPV
Sequence of Cytochrome P450 1A2 (Homo sapiens) (P05177 whole entry, looked up): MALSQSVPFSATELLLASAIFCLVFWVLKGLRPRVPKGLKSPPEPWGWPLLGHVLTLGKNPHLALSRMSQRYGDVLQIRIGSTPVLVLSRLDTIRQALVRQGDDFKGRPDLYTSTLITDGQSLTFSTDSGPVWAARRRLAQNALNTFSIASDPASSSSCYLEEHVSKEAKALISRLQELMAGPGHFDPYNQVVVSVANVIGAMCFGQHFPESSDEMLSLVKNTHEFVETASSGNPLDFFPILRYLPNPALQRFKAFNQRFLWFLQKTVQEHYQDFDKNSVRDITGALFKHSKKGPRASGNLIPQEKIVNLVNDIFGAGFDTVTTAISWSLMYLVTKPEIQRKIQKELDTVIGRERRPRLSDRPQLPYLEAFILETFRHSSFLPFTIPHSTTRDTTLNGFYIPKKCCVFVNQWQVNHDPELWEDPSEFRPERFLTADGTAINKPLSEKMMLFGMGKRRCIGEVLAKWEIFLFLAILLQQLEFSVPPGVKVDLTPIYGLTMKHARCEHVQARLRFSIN
Sequence of Cytochrome P450 2C19 (Homo sapiens) (P33261 whole entry, looked up): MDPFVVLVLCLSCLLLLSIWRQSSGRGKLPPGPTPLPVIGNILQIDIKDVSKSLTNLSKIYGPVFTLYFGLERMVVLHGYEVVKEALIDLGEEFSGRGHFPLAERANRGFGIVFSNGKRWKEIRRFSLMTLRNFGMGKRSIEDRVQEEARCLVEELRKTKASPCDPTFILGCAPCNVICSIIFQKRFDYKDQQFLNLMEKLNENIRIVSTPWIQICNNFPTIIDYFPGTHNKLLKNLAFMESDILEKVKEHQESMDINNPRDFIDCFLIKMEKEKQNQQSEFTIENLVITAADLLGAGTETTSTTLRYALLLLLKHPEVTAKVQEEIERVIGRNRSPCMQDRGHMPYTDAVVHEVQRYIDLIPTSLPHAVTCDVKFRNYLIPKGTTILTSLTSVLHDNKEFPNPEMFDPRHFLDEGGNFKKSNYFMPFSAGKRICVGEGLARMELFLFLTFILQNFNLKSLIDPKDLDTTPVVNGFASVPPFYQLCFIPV
Sequence of Cytochrome P450 3A4 (Homo sapiens) (P08684 whole entry, looked up): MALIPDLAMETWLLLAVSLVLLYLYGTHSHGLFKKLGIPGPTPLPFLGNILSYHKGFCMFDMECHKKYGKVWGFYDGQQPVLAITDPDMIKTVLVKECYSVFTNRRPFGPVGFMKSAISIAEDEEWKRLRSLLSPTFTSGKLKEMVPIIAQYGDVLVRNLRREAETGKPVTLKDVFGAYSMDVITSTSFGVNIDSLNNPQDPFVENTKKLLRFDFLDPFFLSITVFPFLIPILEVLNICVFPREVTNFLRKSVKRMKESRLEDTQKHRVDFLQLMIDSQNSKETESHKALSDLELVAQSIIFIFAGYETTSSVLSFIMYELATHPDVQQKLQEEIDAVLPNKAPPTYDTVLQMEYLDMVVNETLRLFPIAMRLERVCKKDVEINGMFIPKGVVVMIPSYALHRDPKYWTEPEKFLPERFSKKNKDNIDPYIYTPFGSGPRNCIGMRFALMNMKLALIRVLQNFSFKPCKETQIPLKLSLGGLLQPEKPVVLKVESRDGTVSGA

In the case of `COc1cc([C@H]2Oc3cc([C@H]4Oc5cc(O)cc(O)c5C(=O)[C@@H]4O)ccc3O[C@@H]2CO)ccc1O`, the Potency result in assay [1] and in assay [3] was “inactive” in each case. For the same compound, in assay [2], the Potency is 35.5 µM (active) and inactive.

As to `CCCCCCCC/C=C\CCCCCCCC(=O)O`, in assay [1], the Potency was 71.4 µM (active) and inactive. Further, the Potency result in assay [2], in assay [3] and in assay [4] was “inactive” each time.

With `c1ccc2cc3ccccc3cc2c1`, the Potency is 41.2 µM (active) and 79.6 µM (active) in assay [1]; 653 nM (active) and 502 nM (active) in assay [2]. Further, the Potency entry in assay [3] and in assay [4] was “inactive” in each case.

On to `CN(C)/N=N/c1nc[nH]c1C(N)=O`, for which the Potency result in assay [1], in assay [3] and in assay [4] was “inactive” in each case. In addition, the Potency entry in assay [2] was “inactive and 34.7 µM (active)”.

Regarding `C1CN(SSN2CCOCC2)CCO1`, the Potency in assay [1] is 35.2 µM (active) and 35.6 µM (active); in assay [2], 62.6 µM (active) and 39.9 µM (active). Moreover, the Potency result in assay [3] and in assay [4] was “inactive” each time.

`O=Cc1ccccc1C=O`: the Potency result in assay [1] and in assay [4] was “inactive” in each case. Further, the Potency is 35.6 µM (active) and inactive in assay [5]; 63.3 µM (active) and inactive in assay [2].

Turning to `CCC/C=C/C=O`, the Potency in assay [1] was 19.5 µM (active). Moreover, the Potency result in assay [2], in assay [3] and in assay [4] was “inactive” in each case.

On to `COc1ccc(-c2coc3cc(O)cc(O)c3c2=O)cc1`, for which the Potency in assay [1] is 20.2 µM (active) and 28.3 µM (active); in assay [2], 32 µM (active) and 35.6 µM (active); in assay [4], 20.2 µM (active) and 35.6 µM (active). The Potency result in assay [3] is “inactive”.

For the compound `CC(=O)[C@@]1(O)CC[C@H]2[C@@H]3C[C@H](C)C4=CC(=O)C=C[C@]4(C)[C@@]3(F)[C@@H](O)C[C@@]21C`, the Potency entry in assay [1], in assay [2] and in assay [3] was “inactive” in each case.

On to `CN(C)C`, for which the Potency result in assay [1], in assay [5], in assay [2] and in assay [4] was “inactive” in each case.

For the compound `O=S1(=O)CCCO1`, the Potency entry in assay [1], in assay [5] and in assay [4] was “inactive” throughout.

For the compound `CCCCCCC(C)O` (centres undefined), the Potency entry in assay [1], in assay [2], in assay [3] and in assay [4] was “inactive” throughout.

As for `CCC(=O)O[C@H]1[C@H](O[C@@H]2[C@@H](C)[C@H](O[C@H]3C[C@@](C)(OC)[C@@H](O)[C@H](C)O3)[C@@H](C)C(=O)O[C@H](CC)[C@@](C)(O)[C@H](O)[C@@H](C)C(=O)[C@H](C)C[C@@]2(C)O)O[C@H](C)C[C@@H]1N(C)C`, the Potency in assay [1] was 47.1 µM (active) and inactive; in assay [5], 37.4 µM (active) and inactive; in assay [4] it was 265 nM (active) and 2.75 µM (active). Also, in assay [2], the Potency entry was “inactive”.

Consider `Cc1ccc(N)c([N+](=O)[O-])c1`, for which the Potency was 39.4 µM (active) in assay [1]; 15.7 µM (active) and 14.2 µM (active) in assay [2]. The Potency entry in assay [3] and in assay [4] was “inactive” throughout.

With `CCOC(=O)C(C)Oc1ccc(Oc2cnc3cc(Cl)ccc3n2)cc1` (centres undefined), the Potency in assay [1] was 33.3 µM (active); in assay [2], 52.8 µM (active); in assay [3] it was 15.9 µM (active) and 18.3 µM (active). Further, the Potency entry in assay [4] is “inactive”.

As to `Oc1ccc(C(c2ccc(O)cc2)C(Cl)(Cl)Cl)cc1`, the Potency in assay [1] is 17.8 µM (active) and 20 µM (active); in assay [5] it was 22.4 µM (active) and 12.6 µM (active); in assay [4], 17.8 µM (active) and 20 µM (active). Also, in assay [2], the Potency entry is “inactive”.

For `C=C[C@@]1(C)CC(=O)[C@]2(O)[C@@]3(C)[C@@H](O)CCC(C)(C)[C@@H]3[C@H](O)[C@H](OC(C)=O)[C@@]2(C)O1`, the Potency in assay [1] was 39.9 µM (active). The Potency result in assay [2] and in assay [3] was “inactive” each time.

Consider `O=C(O)c1ccc(O)cc1`, for which the Potency entry in assay [1], in assay [2], in assay [3] and in assay [4] was “inactive” in each case.

In the case of `C=CC(=O)OCCCC`, the Potency entry in assay [1], in assay [2], in assay [3] and in assay [4] was “inactive” each time.

As to `[O-]/[N+](=N\O)c1ccccc1`, the Potency in assay [1] is 62.7 µM (active) and 39.9 µM (active); in assay [2] it was 22.2 µM (active) and 25.2 µM (active). The Potency entry in assay [3] and in assay [4] was “inactive” each time.

`Oc1c(Cl)ccc(Cl)c1Cl`: the Potency was 79.5 µM (active) and inactive in assay [1]; 35.5 µM (active) and 35.6 µM (active) in assay [2]. Moreover, the Potency result in assay [3] and in assay [4] was “inactive” each time.

As for `Cc1ccc(C)c(O)c1`, the Potency was 30.9 µM (active) and inactive in assay [1]; 30.9 µM (active) and 41.1 µM (active) in assay [2]. Also, the Potency entry in assay [3] and in assay [4] was “inactive” in each case.

Take `c1ccc2c(c1)[nH]c1ccccc12`: the Potency is 7.83 µM (active) and 7.96 µM (active) in assay [1]; 2.21 µM (active) and 2.24 µM (active) in assay [2]. For the same compound, the Potency result in assay [3] and in assay [4] was “inactive” throughout.

Take `C=CC(C)(O)CCC=C(C)C` (centres undefined): the Potency entry in assay [1], in assay [2], in assay [3] and in assay [4] was “inactive” each time.

Turning to `Cc1ccc(C(C)(C)C)cc1`, the Potency result in assay [1], in assay [5], in assay [2] and in assay [4] was “inactive” in each case.

For `Cc1ccc(S(=O)(=O)O)cc1C`, the Potency entry in assay [1], in assay [2], in assay [3] and in assay [4] was “inactive” in each case.

As for `Nc1ccc(N)c(Cl)c1`, the Potency was 3.17 µM (active) and 5.03 µM (active) in assay [1]; 39.8 µM (active) and 35.6 µM (active) in assay [2]; 2.51 µM (active) and 5.64 µM (active) in assay [4]. For the same compound, the Potency result in assay [3] was “inactive”.

For `ClC/C=C/CCl`, the Potency entry in assay [1], in assay [2], in assay [3] and in assay [4] was “inactive” in each case.

Regarding `C=CN1CCCC1=O`, the Potency entry in assay [1], in assay [5], in assay [2] and in assay [4] was “inactive” in each case.

Consider `c1ccc2c(c1)ccc1ncccc12`, for which the Potency in assay [1] was 35.3 µM (active) and 79.6 µM (active); in assay [2], 4.45 µM (active) and 7.1 µM (active); in assay [4], 62.8 µM (active). For the same compound, in assay [5], the Potency result is “inactive”.

Regarding `CC(=O)OC(C)C`, the Potency entry in assay [1], in assay [2], in assay [3] and in assay [4] was “inactive” in each case.

As to `Cc1cccc(Nc2ccccc2C(=O)O)c1C`, the Potency result in assay [1], in assay [3] and in assay [4] was “inactive” throughout. Further, in assay [5], the Potency was 31.7 µM (active) and 30.9 µM (active).

With `COC(=O)CC(=O)OC`, the Potency in assay [1] is 41.6 µM (active) and inactive; in assay [4], “inactive and 63.3 µM (active)”. For the same compound, the Potency result in assay [2] and in assay [3] was “inactive” in each case.

For the compound `CN(Cc1cnc2nc(N)nc(N)c2n1)c1ccc(C(=O)N[C@@H](CCC(=O)O)C(=O)O)cc1`, the Potency result in assay [1], in assay [2], in assay [3] and in assay [4] was “inactive” in each case.

With `COC(=O)C(C)Oc1ccc(Oc2ncc(C(F)(F)F)cc2Cl)cc1` (centres undefined), the Potency in assay [1] is 40.4 µM (active) and 39.9 µM (active). Also, the Potency entry in assay [5] and in assay [4] was “inactive” throughout.

For the compound `FC(F)(F)C(Cl)Br` (centres undefined), the Potency entry in assay [1], in assay [5], in assay [2] and in assay [4] was “inactive” in each case.

In the case of `O=C(O)c1cc(=O)[nH]c(=O)[nH]1`, the Potency was 40 µM (active) and inactive in assay [1]; 40 µM (active) and inactive in assay [2]. Besides, the Potency result in assay [5] and in assay [4] was “inactive” each time.

For the compound `[Na+]`, in assay [5], the Potency result was “inactive”.
